An excerpt weighted towards active compounds, which were near 9.3% of everything screened.
ELG1 DNA repair – inhibitors of ELG1-dependent DNA repair in HEK293T cells. HEK293T ELG1-luciferase reporter, luminescence, 16 h; DNA damage induced by 5-fluorouridine. Potency, µM (top dose mostly 46.1 µM), most hits filed as inhibitors. 330,000 compounds, 2.3% hits. AID 504467; further: nearly all actives have a fitted effect of over 55% in size
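Cells (2,000 per well) received 5-fluorouridine plus test compound or DMSO and were incubated 16 hr at 37 °C, 5% CO2. Luciferase activity was read by luminescence 30 min after ONE-Glo addition; signal suppression marked inhibition of damage-induced ELG1 function.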
SMN2 splice up – SMN2 splice variant enhancement; HEK293 SMN2-luciferase splicing reporter, luminescence, 30-36 h; 210,000 compounds, 2.8% hits; Potency, µM (series often up to 46.1 µM), most hits filed as activators; AID 1458; further: nearly all actives have a fitted effect of over 55% in size
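qHTS luciferase splicing reporter: luminescence rises when SMN2 exon 7 is included in transfected HEK293 cells. Compound exposure lasted 30-36 h at 37C, with 4.5 mM final sodium butyrate as control, followed by a ONE-Glo read.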
NPC1 promoter act – NPC1 promoter activation; Potency, µM (top dose mostly 9.22 µM), hits mostly activators; AID 485313; Huh7 NPC1 promoter luciferase reporter, 24 h; 320,000 compounds, 2.4% hits; further: nearly all actives have a fitted effect of over 60% in size
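Compounds in DMSO were transferred onto Huh7 NPC1-luciferase reporter cells pre-incubated 2 h; after 24 h at 37 °C, Amplite reagent was dispensed and luminescence recorded 10 min later.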
ELG1 genotoxic – genotoxicity induction in ELG1-luciferase HEK293T cells. HEK293T ELG1-luciferase reporter, luminescence, 16 h. Potency, µM (titrated, usually from 46 µM), actives largely listed as activators. 330,000 compounds, 1.3% hits. AID 504466; further: nearly all actives have a fitted effect of over 60% in size
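ELG1-luciferase HEK293T cells, 2,000/well; compound pinned in; 16 hr, 37 °C, 5% CO2; ONE-Glo, 30 min RT; luminescence on CCD imager.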
Rab9 prom act – activators of Rab9 promoter. Huh7 Rab9 promoter-luciferase reporter, luminescence, 24 h. AID 485297. 320,000 compounds, 2.8% hits. Potency, µM (series often up to 9.22 µM), most hits filed as activators; further: nearly all actives have a fitted effect of over 60% in size
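Luminescence from Amplite-detected luciferase (10 minutes, ambient) reports Rab9 promoter activation. Before that, stable Rab9-luciferase Huh7 cells (1500/well, reduced-serum OP-MEM I plus 10% FBS) were exposed to compound for 24 hours at 37C.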
FLuc modulator – counter-screen for miR-21 project: firefly luciferase inhibitors or activators; purified FLuc, Km substrates, luminescence inhibition; Potency, µM (highest dose often 57.5 µM), hits mostly inhibitors; 360,000 compounds, 6.9% hits; further: nearly all actives have a fitted effect of over 55% in size
Target sequence (P08659 whole entry, looked up): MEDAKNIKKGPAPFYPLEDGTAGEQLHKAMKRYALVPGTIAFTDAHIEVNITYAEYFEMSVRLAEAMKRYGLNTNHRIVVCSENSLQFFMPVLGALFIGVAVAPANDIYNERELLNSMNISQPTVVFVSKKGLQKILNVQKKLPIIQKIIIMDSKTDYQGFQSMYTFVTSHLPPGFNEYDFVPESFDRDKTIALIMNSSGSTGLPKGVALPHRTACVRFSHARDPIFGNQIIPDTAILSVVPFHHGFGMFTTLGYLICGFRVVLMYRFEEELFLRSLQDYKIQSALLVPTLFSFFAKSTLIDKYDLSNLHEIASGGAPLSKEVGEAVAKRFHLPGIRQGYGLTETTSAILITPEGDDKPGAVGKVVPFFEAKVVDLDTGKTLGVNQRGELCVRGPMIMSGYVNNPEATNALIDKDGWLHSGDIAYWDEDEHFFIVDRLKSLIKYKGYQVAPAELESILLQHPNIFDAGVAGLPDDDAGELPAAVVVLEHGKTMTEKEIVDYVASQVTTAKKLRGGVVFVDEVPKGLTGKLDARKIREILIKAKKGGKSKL
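Biochemical qHTS of compounds, final roughly 60 µM downward over six points, against 10 nM purified firefly luciferase using Km concentrations of substrates (10 uM D-luciferin, 10 uM ATP) in Tris acetate pH 7.5 buffer; luminescence output.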
Large screens that a line does not name were inactive. The call rests on the fitted dose curve; in most records, active means well fitted curve in the direction sought with a large enough effect; inconclusive means small, poorly fitted or top-dose-only effect, or another doubt; inactive means no such curve, though single readings can be large; an effect the other way counts as inactive or inconclusive.

COc1ccc(NC(=S)N2CCC(C(O)(c3ccccc3)c3ccccc3)CC2)cc1	none
COc1cccc(-c2cc(C(=O)NC3CCCC3)no2)c1	ELG1 DNA repair inconclusive, SMN2 splice up 11µM, NPC1 promoter act 1.4µM, ELG1 genotoxic 1.8µM, Rab9 prom act 0.63µM, FLuc modulator 4.3µM
CCc1ccc(NC(=S)NCc2ccccc2)cc1	ELG1 DNA repair inconclusive, SMN2 splice up 11µM, Rab9 prom act inconclusive, FLuc modulator inconclusive
Cc1cc(C(=O)CSc2n[nH]c(N)n2)c(C)n1C1CC1	none
Cc1ccc2c(c1)c1c(c(=O)n(Cc3ccccc3)c(=O)n1Cc1cccc(C(F)(F)F)c1)n2C	none (no result: ELG1 DNA repair, SMN2 splice up, NPC1 promoter act, ELG1 genotoxic, Rab9 prom act)
C[C@H](CO)N1C[C@H](C)[C@@H](CN(C)S(C)(=O)=O)Oc2c(NC(=O)c3ccncc3)cccc2C1=O	none (no result: SMN2 splice up, NPC1 promoter act, Rab9 prom act, FLuc modulator)
Cc1ccc(S(=O)(=O)N(C)C)cc1NC(=O)COc1ccc(-c2nnco2)cc1	FLuc modulator 17µM (no result: SMN2 splice up)
CC(=O)Oc1ccc(-c2cccc(C(=O)OCC(=O)N(C)c3ccccc3)c2)cc1	FLuc modulator inconclusive
COCCCNC(=O)c1ccc(Cn2c(SCc3cccc(C)c3)nc3cccnc32)cc1	FLuc modulator 11µM (no result: ELG1 DNA repair, SMN2 splice up, NPC1 promoter act, ELG1 genotoxic, Rab9 prom act)
O=C1N/C(=N/N=C/c2ccc(O)cc2)SC1Cc1ccccc1 (stereo not given)	ELG1 DNA repair inconclusive, FLuc modulator 2.4µM (no result: SMN2 splice up)
O=C(Nc1ccc(NC(=O)c2cccs2)cc1)c1ccc2c(c1)OCO2	ELG1 DNA repair inconclusive, ELG1 genotoxic inconclusive (no result: SMN2 splice up)
Cc1c2ccccc2c(C)c2c1ccc1ccccc12	ELG1 DNA repair inconclusive, ELG1 genotoxic 18µM, Rab9 prom act inconclusive, FLuc modulator 13µM
COc1ccc(-c2nc(CCl)cs2)cc1OC	FLuc modulator inconclusive
CC(=O)Nc1ccc2oc(-c3ccccc3Br)nc2c1	ELG1 DNA repair inconclusive, SMN2 splice up 11µM, NPC1 promoter act 0.89µM, ELG1 genotoxic 1.8µM, Rab9 prom act 0.45µM, FLuc modulator 2.4µM
CCOC(=O)c1sc2nc(C)nc(NCCc3ccccn3)c2c1C	ELG1 DNA repair 20.6µM
Cc1cc2nc(CN(C)Cc3c(C(=O)N(C)C)nc4ccc(Cl)cn34)[nH]c2cc1C	ELG1 DNA repair inconclusive (no result: SMN2 splice up)
Cc1occc1C(=O)Nc1ccc2c(c1)OCO2	ELG1 DNA repair inconclusive, SMN2 splice up 13µM, NPC1 promoter act 3.5µM, ELG1 genotoxic 21µM, Rab9 prom act 2.8µM, FLuc modulator 24µM
CN(C(=O)COC(=O)C1COc2ccccc2O1)c1c(N)n(Cc2ccccc2)c(=O)[nH]c1=O (stereo not given)	none (no result: SMN2 splice up)
Cc1cc(C(=O)CSc2n[nH]c(N)n2)c(C)n1-c1ccc(F)cc1	ELG1 DNA repair inconclusive, NPC1 promoter act inconclusive, Rab9 prom act inconclusive, FLuc modulator 19µM
Cc1cc(C)cc(OCC(=O)N2CCCCCC2)c1	none
O=C(CN1CCN(c2ccccc2)CC1)N1CCc2[nH]c3ccccc3c2C1	none
COc1cc2c(cc1OC)C1=C(C#N)CCC(=O)N1CC2	none
O=C(c1cc(-c2ccc(Br)cc2)n[nH]1)N1CCN(S(=O)(=O)c2ccc(Br)cc2)CC1	none (no result: ELG1 DNA repair, SMN2 splice up, NPC1 promoter act, ELG1 genotoxic, Rab9 prom act)
CCOC(=O)NC(=O)CSc1nc(-c2ccc(C)c(C)c2)cn1-c1ccccc1	ELG1 DNA repair inconclusive, NPC1 promoter act inconclusive, ELG1 genotoxic inconclusive, Rab9 prom act 2.24µM, FLuc modulator 16.9µM
COc1cc(OC)cc(C(=O)Nc2ccc3nc4n(c(=O)c3c2)CCCCC4)c1	ELG1 DNA repair inconclusive, SMN2 splice up 18µM, NPC1 promoter act 3.2µM, ELG1 genotoxic inconclusive, Rab9 prom act 3.5µM, FLuc modulator 12µM
COc1ccc(C(=O)c2ccsc2N)cc1	ELG1 DNA repair inconclusive, NPC1 promoter act 3.5µM, ELG1 genotoxic inconclusive, Rab9 prom act inconclusive, FLuc modulator 17µM (no result: SMN2 splice up)
COc1ccc(CCNC(=O)C2(C)CCC(=O)N2Cc2ccc(F)cc2Cl)cc1OC (stereo not given)	none (no result: SMN2 splice up)
O=c1/c(=C/c2ccc(O)cc2)sc2n1CCCN=2	ELG1 DNA repair inconclusive, ELG1 genotoxic inconclusive, Rab9 prom act 2.8µM, FLuc modulator 9.5µM (no result: SMN2 splice up)
CCOC(=O)C(NC(=O)Nc1ccc(Cl)cn1)(Oc1ccccc1)C(F)(F)F (stereo not given)	none
Cc1ccc(S(=O)(=O)N2CCC(C(=O)Nc3ccc4c(c3)COC4=O)CC2)cc1	none
Cc1ccc2nc(/C(C#N)=C\c3ccc(N4CCOCC4)o3)[nH]c2c1	ELG1 DNA repair inconclusive, SMN2 splice up 3.98µM, NPC1 promoter act 2.24µM, ELG1 genotoxic inconclusive, Rab9 prom act 1.78µM, FLuc modulator 0.426µM
Cc1nc2ccc(S(=O)(=O)N(CC(=O)Nc3ccc(Cl)cc3)Cc3ccccc3)cc2s1	none (no result: ELG1 DNA repair, SMN2 splice up, NPC1 promoter act, ELG1 genotoxic, Rab9 prom act)
CC(C)COP(=O)(c1ccc(N(C)C)cc1)C(O)c1cccnc1 (stereo not given)	none (no result: SMN2 splice up)
O=C(Nc1ccc(Cl)c(C(F)(F)F)c1)c1ccncc1	none (no result: SMN2 splice up)
O=C(COc1ccc(Cl)cc1Cl)NNC(=S)Nc1ccc(F)cc1	FLuc modulator 17µM (no result: SMN2 splice up)
O=C(NCCCc1nc2ccccc2n1Cc1c(F)cccc1Cl)C1CCCCC1	none (no result: ELG1 DNA repair, NPC1 promoter act, ELG1 genotoxic, Rab9 prom act)
O=C(c1ccccc1)c1cc2ccc(O)cc2oc1=O	ELG1 DNA repair inconclusive, FLuc modulator 19µM
O=C(OCc1cccc(Cl)c1)c1cc(S(=O)(=O)N2CCCCC2)ccc1N1CCOCC1	ELG1 DNA repair inconclusive (no result: SMN2 splice up)

Screening results as filed in PubChem BioAssay.
